# Data as given in PubChem BioAssay AID1117361 (Southern Research Institute, 2015).
# In all, about 3,600 compounds went through this assay and about 900 (25%) were called active. How the calls were made is not given here. Only a sample is shown. Results with a measured potency or affinity are listed apart.
# Biological target: Protein Tat (Human immunodeficiency virus type 1 group M subtype B (isolate HXB2)) (UniProt P04608)
# Test: HIV-1 Tat–TAR interaction blockers – biochemical, fluorescence polarization, FAM-labeled TAR RNA, counter-screen for Vif-APOBEC3G degradation inhibitor project, dose response (AID 1117361)
# Conditions: Tat-TAR RNA binding; series mostly up to 100 µM
row,Compound,outcome
1,Cc1ccc2c(c1)NC(=O)c1cc([N+](=O)[O-])ccc1O2,inactive
2,CCCCn1c(NCc2ccccc2NS(=O)(=O)c2ccc(C)cc2)nc2ccccc21,inactive
3,CCOC(=O)C1=C(c2ccccc2)NC(=O)NC1c1cc(Cl)c(O)c(OC)c1 (stereo unspecified),inactive
4,CCOc1ccc(NC(=O)C(C)SC(N)=O)cc1 (stereo unspecified),inactive
5,CCOc1cc(/C=C2/C(=O)N(c3ccccc3)N=C2C)ccc1OC(=O)c1ccco1,inactive
6,O=C(NC1CCN(C(=S)NCc2ccco2)CC1)C12CC3CC(CC(C3)C1)C2,inactive
7,Cc1[nH]nc2c1C(c1cn[nH]c1-c1ccc(F)cc1)C(C#N)=C(N)O2 (stereo unspecified),inactive
8,COc1ccc2c(c1)O[C@@H](c1ccc3c(c1)OCO3)[C@H](OC(=O)Nc1cc(OC)c(OC)c(OC)c1)C2=O,inactive
9,Cn1cc(Br)c(C(=O)NC2CCCCC2)n1,inactive
10,CCOCCCNC(=S)Nc1ccc2nc(N3CCN(CC)CC3)cc(C)c2c1,inactive
11,Cc1nn(Cc2ccc(Cl)cc2Cl)c(C)c1NC(=O)NC12CC3CC(CC(C3)C1)C2,inactive
12,Cc1c(C)c2ccc(O[C@@H]3O[C@H](CO)[C@H](O)[C@H](O)[C@H]3O)c(C)c2oc1=O,inactive
13,Cn1c(SCC(=O)NC(c2ccccc2)c2ccccc2)nnc1-c1cccs1,inactive
14,CC12CCC(C(=O)Nc3ccc(Br)cn3)(OC1=O)C2(C)C (stereo unspecified),inactive
15,O=C(Nc1ccc(F)cc1F)c1noc2c1CCC2,inactive
16,O=C(Nc1ccccc1F)c1ccc(S(=O)(=O)NCC2CCCO2)cc1 (stereo unspecified),inactive
17,CCCC(=O)Nc1ccc(Br)cn1,inactive
18,CC(C)(C)C1CCC(OC(=O)C[N+]2(C)CCCCC2)CC1 (stereo unspecified),inactive
19,COc1ccc(CNC(=O)C2CCCN(S(=O)(=O)c3c(C)nn(C)c3C)C2)cc1 (stereo unspecified),inactive
20,CCCn1c(Sc2nnnn2-c2ccccc2)n[nH]c1=O,inactive
21,N#Cc1c(-c2ccccc2)nc2n1CCS2,inactive
22,O=C(Nc1nccc(-c2cccs2)n1)c1ccccc1Cl,inactive
23,CCOc1cc(C(=O)Nc2c3c(nn2C(C)(C)C)CS(=O)C3)cc(OCC)c1OCC (stereo unspecified),inactive

row,Compound,outcome
1,O=C(CCCN1C(=O)c2ccccc2C1=O)NCC1CCCO1 (stereo unspecified),inactive
2,CCOn1c(=O)c(=O)n(OCc2ccccc2)c2ccccc21,inactive
3,Oc1ccc(Cl)cc1-c1cc(-c2ccccc2)n[nH]1,inactive
4,CN1CCN(C(=O)/C(=C/c2ccc(F)cc2)NC(=O)c2ccccc2)CC1,inactive
5,O=C(c1ccco1)N1CCN(S(=O)(=O)c2ccc(F)cc2)CC1,inactive
6,Cc1ccc(S(=O)(=O)Nc2ccc3c(c2)c2c(n3S(=O)(=O)c3ccc(C)cc3)CCCC2=O)cc1,inactive
7,CCCNC(=O)c1ccc2c(c1)C1C3CCC(C3)C1C(c1ccccc1)N2 (stereo unspecified),inactive
8,Cc1ccc(S(=O)(=O)NC(CC(C)C)C(=O)N2CCN(C/C=C/c3ccccc3)CC2)cc1 (stereo unspecified),inactive
9,O=C(CNC(=O)c1cccs1)OCC(=O)c1ccc2ccccc2c1,inactive
10,c1ccc(-c2nnc(-c3ccncc3)o2)cc1,inactive
11,O=C(COC(=O)COc1ccc(Cl)cc1Cl)NC1CCCCCC1,inactive
12,O=C(CC1NC(=O)NC1=O)Nc1cccc2ccccc12 (stereo unspecified),inactive
13,CC(NC(=O)CC1Nc2ccccc2NC1=O)c1ccccc1 (stereo unspecified),inactive
14,COc1ccc(NC(=O)c2cc3ccccn3n2)cc1,inactive
15,COc1ccc(OC)c(C2NC(=O)NC(C)=C2C(=O)Nc2ccc(C)cc2)c1 (stereo unspecified),inactive
16,Cc1cccc(C)c1OCCOCCN1CCN(C)CC1,inactive
17,CCN(CC)c1ccc(C(=C2C=CC(=[N+](CC)CC)C=C2)c2ccccc2)cc1,inactive
18,O=C(Nc1nccs1)C1CCCN(S(=O)(=O)c2cccc3cccnc23)C1 (stereo unspecified),inactive
19,Cn1c(C(=O)N[C@@H](C(=O)O)c2ccccc2)cc2cc(Cl)ccc21,inactive
20,COc1ccc2nc(SCC(=O)NN)cc(C)c2c1,inactive
21,Cc1ccc(SCCC(=O)NCc2ccco2)cc1,inactive
22,CC(C)(C)c1nnc(NC(=O)c2ccc(Cl)nc2)s1,inactive
23,N#Cc1ccccc1CN1C(=O)S/C(=C/c2cccn2-c2ccc(C(=O)O)cc2)C1=O,inactive

row,Compound,outcome
1,Cc1ccc(C(=O)O)cc1-c1ccc(/C=C2/NC(=O)N(c3ccccc3)C2=O)o1,inactive
2,CCNc1nc(OCCNS(=O)(=O)c2cc(C)ccc2C)nc(N(C)C)n1,inactive
3,COc1ccccc1NC(=O)C(C)NS(=O)(=O)c1ccc(F)cc1 (stereo unspecified),inactive
4,CCc1ccc(OCCNC(=O)c2cccs2)cc1,inactive
5,COc1ccccc1NC(=O)CN(c1ccccc1OC)S(=O)(=O)c1ccccc1,inactive
6,Cc1c(C(=O)NCc2cccnc2)oc2ccccc12,inactive
7,CCc1cccc(NC(=O)CCCCCC2NC(=O)NC2C)c1 (stereo unspecified),inactive
8,COC(=O)C1=C(C)NC(=O)C1(NS(=O)(=O)c1ccc(C)cc1)C(F)(F)F (stereo unspecified),inactive
9,Cc1ccc(C)c(NC(=S)NCc2ccccc2)c1,inactive
10,CN1c2ccsc2/C(=N/NC(=O)c2c(F)cccc2F)CS1(=O)=O,inactive
11,O=C(O)C1=C(C(=O)Nc2ccc(F)c(Cl)c2)CCCC1,inactive
12,COC(=O)CSc1nnc(CNC(=O)c2cccs2)n1-c1cc(OC)ccc1OC,inactive
13,Cc1ccc(NC(=O)CSc2nnc(C3CCCCC3)n2N)cc1F,inactive
14,CCOC(=O)C1CCCN(c2ncnc3c2cnn3-c2ccc(Cl)cc2)C1 (stereo unspecified),inactive
15,CCOc1cccc(NC(=O)C2CCCN(S(=O)(=O)c3ccc(OC)cc3)C2)c1 (stereo unspecified),inactive
16,O=C(O)c1cccc(S(=O)(=O)Nc2ccccc2Cl)c1,inactive
17,COc1cccc(NC(=O)C2CCCN2C(=O)OCc2ccccc2)c1 (stereo unspecified),inactive
18,O=c1nc(N2CCOCC2)nc2n1CCO2,inactive
19,Cc1cc(=O)n2nc(N3CCCC(C(=O)NC4CCC(C)CC4)C3)sc2n1 (stereo unspecified),inactive
20,CN(C)c1nc(OCCNC(=O)COc2ccc(Cl)cc2Cl)nc(N2CCOCC2)n1,inactive
21,CCCCC(=O)Nc1ccc(C(=O)NN2C(=O)c3ccccc3C2=O)cc1,inactive
22,Cc1ccc(NC(=O)CSc2nc(CSc3ccc(C)cc3)cc(=O)[nH]2)cc1,inactive
23,O=C1c2cnc3nc(SCc4ccccc4)nn3c2CC2c3ccccc3CCN12 (stereo unspecified),inactive

row,Compound,outcome
1,CC(=O)Nc1ccc(S(=O)(=O)Nc2ccc(NC(=O)c3ccco3)cc2)cc1,inactive
2,COc1ccc(S(=O)(=O)NCCSCc2ccco2)cc1Cl,inactive
3,FC(F)(F)c1cccc(Oc2ccc3c(C(F)(F)F)cc(C(F)(F)F)nc3n2)c1,inactive
4,O=C(Cc1c(F)cccc1Cl)NNC(=O)c1ccccc1Cl,inactive
5,CCc1ccccc1NC(=O)CC(O)(C(=O)OC)C(F)(F)F (stereo unspecified),inactive
6,O=C(CN1C(=O)NC2(CCCCCCC2)C1=O)NCc1ccc2c(c1)OCO2,inactive
7,O=C(CN1C(=O)NC2(CCCCC2)C1=O)NCCC1=CCCCC1,inactive
8,Cc1ccc(C(=O)COC(=O)CNC(=O)Cc2ccccc2)cc1[N+](=O)[O-],inactive
9,O=C(CN1C(=O)NC(c2ccc(F)cc2)C1=O)Nc1ccc2c(c1)OCCO2 (stereo unspecified),inactive
10,O=C(CSc1nnc(-c2cccs2)o1)OC1CCCCC1,inactive
11,O=C1COc2ccc(C(=O)NCc3ccco3)cc2N1,inactive
12,CC1=C(C(=O)NCc2ccco2)C2(CCC(C)CC2)OC1=O (stereo unspecified),inactive
13,Fc1ccc2[nH]c3c(N4CCc5ccccc5C4)ncnc3c2c1,inactive
14,CC1CCN(C(=O)C2c3ccccc3C(=O)N3CCc4ccccc4C23)CC1 (stereo unspecified),inactive
15,COc1ccc(-n2c(=O)[nH]cc(C(=O)N3CCc4ccccc43)c2=O)cc1,inactive
16,CCOc1ccc(C(=O)NC2CCN(S(=O)(=O)CC)CC2)cc1,inactive
17,CNS(=O)(=O)c1cccc(C(=O)OCc2cc(Cl)cc3c2OCOC3)c1,inactive
18,COCCn1c(SCC(=O)Nc2cc(C)on2)nc2cc(Cl)ccc2c1=O,inactive
19,CCN(CC)CCN=CC1=C(O)CNC1=O,inactive
20,CCOc1ccccc1N1C(=O)c2ccc(C(=O)Nc3cccnc3)cc2C1=O,inactive
21,C[C@H](NC(=O)NCc1cccs1)C(=O)O,inactive
22,CCOC(=O)c1c(C)[nH]c(C)c1C(=O)COC(=O)c1cccc(S(=O)(=O)NC)c1,inactive
23,CCN(c1ccc(NC(=O)COC(=O)c2ccc([N+](=O)[O-])o2)cc1)C(C)C,inactive

row,Compound,outcome
1,COc1ccc(NC(=O)/C(C#N)=C/c2ccc(Sc3nncn3C)c([N+](=O)[O-])c2)cc1,inactive
2,COc1ccc(NC(=O)/C(C#N)=C/c2ccc(Br)o2)cc1,inactive
3,CCOC(CCNC(=O)c1cn(C)c(=O)c2c1c1ccccc1n2C)OCC,inactive
4,COc1ccccc1-n1c(SCC(=O)NCc2ccc3c(c2)OCO3)nc2cc([N+](=O)[O-])ccc21,inactive
5,Nc1cc(N)nc(SCc2cc([N+](=O)[O-])cc3c2OCOC3)n1,inactive
6,COCCn1c(N)c(N(Cc2ccccc2)C(=O)C2CCCCC2)c(=O)[nH]c1=O,inactive
7,Cc1ccc(S(=O)(=O)N2CCN(Cc3nc4sc(C)c(C)c4c(=O)[nH]3)CC2)cc1,inactive
8,CCc1ccc(C(=O)Nc2ccc(S(=O)(=O)Nc3nc(C)cc(C)n3)cc2)o1,inactive
9,O=C(NC12CC3CC(CC(C3)C1)C2)c1ccc(S(=O)(=O)N2CCOCC2)cc1,inactive
10,CCn1ncc(Br)c1C(=O)Nc1sc2c(c1C(N)=O)CCC2,inactive
11,CCOC(=O)CNC(=O)Cn1cnc2c(nnn2-c2ccc(F)cc2)c1=O,inactive
12,Cc1nc2nc(COc3ccccc3)[nH]n2c(=O)c1Cc1ccccc1,inactive
13,O=c1cc2c(n[nH]1)CCCC2,inactive
14,O=C(Nc1cccc(Cl)c1)C1=Cc2cc(Cl)ccc2OC1,inactive
15,Cc1nc(NC(=O)/C=C/c2ccccc2)sc1C(=O)Nc1ccccc1,inactive
16,CCN(CC)S(=O)(=O)c1cccc(NC(=O)/C=C/c2cccc([N+](=O)[O-])c2)c1,inactive
17,Cc1ccc(NC(=O)/C=C\C(=O)O)c([N+](=O)[O-])c1,inactive
18,COc1ccc(NC(=O)/C=C/c2ccc(S(=O)(=O)N3CCOCC3)cc2)cc1,inactive
19,O=C(CSc1ncnc2ccccc12)Nc1cccc(S(=O)(=O)N2CCOCC2)c1,inactive
